Experimental data from article PMC4552634, “A New Set of Chemical Starting Points with Plasmodium falciparum Transmission-Blocking Potential for Antimalarial Drug Discovery” (PLoS ONE, 2015).
The campaign covered roughly 13,000 compounds. About 3,200 (25%) showed an effect of 50% or more. This is one part of the list. Peptide text beside a SMILES is read from it. * marks the point of attachment. Boc = CC(C)(C)OC(=O)*

test system: P. falciparum stage V gametocytes; parameters: BacTiter-Glo ATP luminescence viability of purified stage V gametocytes in 384-well plates, per cent inhibition versus DMSO; details: 48 h, 5 µM; inhibitor

SMILES | % Inhibition
c1ccc(CSC2=NNC(c3ccccn3)S2)cc1 (stereo not drawn) [TCMDC-123769] | 99.43%
c1ccc2[nH]c(-c3ccc(-c4ccc(CN5CCC(N6CCCCC6)CC5)cc4)s3)nc2c1 [TCMDC-136787] | 26.44%
CCCCN(C(=O)c1ccccc1Cl)c1nnc(-c2ccccc2C)s1 [TCMDC-125120] | -1.012%
Cc1cccc2[nH]c(-c3cccc(-c4cccc(NC(=O)c5cncn5C)c4)c3)nc12 [TCMDC-137063] | 85.59%
COC(=O)c1cccc(CNCc2cccc(-c3ccc(-c4nc5ccccc5[nH]4)cc3)c2)c1.O=C(O)C(F)(F)F [TCMDC-132959] | -6.074%
Oc1c(C(Nc2nc3ccccc3s2)c2ccccc2)ccc2cccnc12 (stereo not drawn) [TCMDC-125565] | 82.54%
CCC1(c2ccccc2)N=C(N)N(CCCc2ccccc2)C1=O (centres unmarked) [TCMDC-136547] | 23.07%
COc1cc(-c2nc(-c3ccccc3)c(-c3ccccc3)[nH]2)ccc1OCCN(C)C [TCMDC-137716] | -85.41%
CS(=O)(=O)N1CC2(CCN(CCC(NC(=O)/C=C/c3ccccc3)c3ccc(Cl)c(Cl)c3)CC2)c2ccccc21 (stereo not drawn) [TCMDC-141763] | 8.889%
Cc1sc(CNCCCNc2cc(=O)c3ccccc3[nH]2)c(C(F)(F)F)c1C [TCMDC-140906] | 5.874%
Cc1cc(C(F)(F)F)n2nc(C(=O)N(C)Cc3cncn3Cc3ccc(F)cc3)cc2n1 [TCMDC-132466] | 29.43%
COc1ccc(-c2cccc(NC(=O)c3ccc(Cl)cc3)c2)cc1CN1CCCC1 [TCMDC-132604] | 46.68%
CCCCNCC(O)COc1ccccc1-c1ccc(N/N=C/c2cccc3ccccc23)nn1 (centres unmarked) [TCMDC-139416] | 102.4%
O=C(N[C@@H](CC1CCCCC1)C(=O)NC1CCCCCC1)c1ccc(O)c(-c2ccc(Cl)c(Cl)c2)c1 [TCMDC-140847] | 37.48%
CC(OC(=O)c1ccc(C(=O)NCC2CC2)cc1)C(C)(C)C (centres unmarked) [TCMDC-138180] | 11.69%
O=c1ccc2ccc(O)c(O)c2o1 [TCMDC-125839] | -8.739%
O=C(NCCCCN1CCC(c2c[nH]c3ccccc23)CC1)c1ccc(-c2ccc(C(F)(F)F)cc2)cc1 [TCMDC-138631] | 87.17%
Cc1cccc2[nH]c(-c3cccc(-c4ccc(NC(=O)NCc5ccccc5)cc4)c3)nc12 [TCMDC-133158] | -0.2096%
COc1cccc(-c2nn(C)c3sc(C(=O)NCCN(C)Cc4ccccc4)cc23)c1 [TCMDC-123583] | -8.796%
COc1ccc2ncc(Cl)c(CCN3CCC(NCc4ccc5c(n4)NC(=O)CS5)CC3)c2c1 [TCMDC-141807] | -3.776%
c1cc(CN2CCN(CCN3CCOCC3)CC2)cc(-c2csc(-c3nc4ccccc4[nH]3)c2)c1 [TCMDC-133921] | 11.49%
CCn1c(-c2cc(C)on2)nc2cnc(Oc3ccc(C(=O)N4CC(=O)N(C)C4C(C)(C)C)cc3)cc21 (centres unmarked) [TCMDC-134940] | 2.551%
COc1ccc(CNC2CCN(C)CC2)cc1-c1ccc(S(=O)(=O)NCc2ccccc2)c(F)c1 [TCMDC-132262] | 59.53%

SMILES | % Inhibition
Cc1ccc(Cn2ncc(N3CC(C)NC(C)C3)c(Cl)c2=O)cc1NC(=O)Nc1ccc(-c2ccccc2)cc1 (stereo not drawn) [TCMDC-141937] | 14.65%
O=C(Nc1cccc(CN2CCN(C(=O)c3ccccc3)CC2)c1)c1cccs1 [TCMDC-136325] | 14.84%
CN(C)CCCn1cncc1-c1ccc2ncnc(Nc3ccc4c(cnn4Cc4ccccc4)c3)c2c1 [TCMDC-138087] | -19.79%
O=C(Nc1ccc(C(F)(F)F)cc1)c1ccc(S(=O)(=O)NC2CCCN(CC3CCCCC3)C2)cc1 (centres unmarked) [TCMDC-133678] | 5.433%
Cc1ccc2[nH]c3c(NCCCN(C)C)ncnc3c2c1 [TCMDC-124580] | 4.888%
Cc1ccc(NC(=O)c2cccc(CN3CCCN(Cc4cccc(O)c4)CC3)c2)cc1 [TCMDC-135961] | 28.04%
Cc1cccc2nc(-c3ccc(-c4cccc(CNCC5CCCO5)c4)s3)[nH]c12.O=C(O)C(F)(F)F (stereo not drawn) [TCMDC-133094] | 10.18%
CN1CCC(NCc2cccc(-c3ccc(S(=O)(=O)NCCc4ccccn4)cc3)c2)CC1 [TCMDC-132214] | 81.33%
Nc1nc(N)c2c3c(cnc2n1)CCCC3 [TCMDC-137925] | 38.2%
FC(F)(F)c1cnc(Sc2nnc(-c3ccncc3)o2)c(Cl)c1 [TCMDC-123767] | 83.92%
CN1CCN(CCNc2c3ccccc3nc3ccc4ccccc4c23)CC1 [TCMDC-137724] | 54.46%
O=C(Cc1cnc[nH]1)Nc1cccc(-c2cccc(-c3nc4ccccc4[nH]3)c2)c1 [TCMDC-136940] | -12.56%
Cc1nc(N)nc(N)c1CCCOc1ccccc1Cl [TCMDC-137929] | 3.372%
COc1ccc(NC(=O)CCNc2cc(C)nc(NCc3cccc(C)c3)n2)cc1 [TCMDC-134883] | 59.29%
CC(=O)Nc1cccc(C(=O)Nc2ccc(-c3cccc(-c4nc5ccc(F)cc5[nH]4)c3)cc2)c1 [TCMDC-132135] | -4.902%
COc1ccccc1-c1cc(C(=O)N2CCN(S(=O)(=O)c3ccc(C)cc3)CC2)[nH]n1 [TCMDC-124398] | 19.71%
COc1cccc(CNC[C@@H](O)[C@H](Cc2ccccc2)NC(=O)c2cc(NC(C)C)cc(N3CCCCS3(=O)=O)c2)c1 [TCMDC-135205] | 28.03%
O=C(C=Cc1ccc(-c2nc3ccccc3[nH]2)cc1)NC1CCN(Cc2ccccc2)CC1 [TCMDC-140400] | -89.03%
Cc1cccc2[nH]c(-c3cccc(-c4cccc(NC(=O)NCc5cccc(F)c5)c4)c3)nc12 [TCMDC-133291] | 37.78%
COC(=O)CC[C@H](NC(=O)[C@H](C)NC(=O)OC(C)(C)C)C(=O)OC [TCMDC-131388] (Boc-Ala-Glu(OMe)-OMe) | -20.52%
COc1cc2c(cc1OC)CC(NCc1ccc(-c3ccc4nc[nH]c4c3)cc1)C2 [TCMDC-133474] | 37.11%
Cc1c[nH]c2cc(/C=C/C(=O)NC3CCC(CCN4CCc5ccc(C#N)cc5CC4)CC3)ccc12 (centres unmarked) [TCMDC-139663] | 21.27%
CN1CCCN(Cc2cccc(-c3cccc(NS(=O)(=O)c4cccc5cccnc45)c3)c2)CC1 [TCMDC-136482] | 22.96%

SMILES | % Inhibition
CCCCN(C)CC#Cc1ccc2[nH]c(C)c(Cl)c(=O)c2c1 [TCMDC-136185] | 85.15%
Cc1cccc2[nH]c(-c3cccc(-c4cccc(NC(=O)c5cccnc5Cl)c4)c3)nc12 [TCMDC-136839] | 42.83%
COc1cc2nc(C)nc(Nc3ccc4c(ccn4Cc4ccccc4)c3)c2cc1OC [TCMDC-131924] | 19.01%
C[C@@H](NC(=O)NC(CCN1CCC2(CC1)CN(S(C)(=O)=O)c1ccccc12)c1ccc(Cl)c(Cl)c1)c1ccccc1 (some centres unmarked) [TCMDC-141767] | 25.06%
CCOC(=O)N1CCN(CCCCCNc2cc(C)nc(/N=C(\N)Nc3ccc(Cl)cc3)n2)CC1 [TCMDC-138013] | 60.55%
CCN1C(=O)N(CCC(C)C)C2(CCN(Cc3ccc(OC)cc3O)CC2)C1=O [TCMDC-124587] | 63.13%
O=C(c1cccc(-c2cccc(-c3nc4cc(C(F)(F)F)ccc4[nH]3)c2)c1)N1CCCCC1CN1CCC(O)C1 (centres unmarked) [TCMDC-132346] | -18.68%
COc1ccc2ncc(F)c([C@@H](O)CN3CCC(NCc4ccc5c(c4)NCCS5)CC3)c2n1 [TCMDC-135765] | 82.34%
CC[C@H]1CN2CC[C@H]1C[C@H]2[C@H](O)c1cc(/C=C/c2ccccc2)nc2ccc(OC)cc12 [TCMDC-141329] | 62.86%
Cc1cc(NCCC(=O)NCCOc2ccccc2)nc(Nc2ccccc2)n1 [TCMDC-134732] | 39.63%
c1cc(Nc2nccc(-c3cnn4ncccc34)n2)cc(-c2cnco2)c1 [TCMDC-138684] | -9.488%
CC(NCC(O)Cn1c2ccccc2c2ccccc21)c1ccccc1 (centres unmarked) [TCMDC-124073] | 13.55%
CCN(CC(C)O)C(=O)c1ccc(-c2ccc(-c3nc4cccc(C)c4[nH]3)cc2)cc1 (centres unmarked) [TCMDC-132503] | -12.34%
Cc1ccnc(NC(c2ccc(Cl)c([N+](=O)[O-])c2)c2ccc3cccnc3c2O)c1 (centres unmarked) [TCMDC-123691] | 121%
O=C(Nc1ccc(-c2nc3ccccc3[nH]2)cc1)c1ccc(S(=O)(=O)N2CCCCC2)cc1 [TCMDC-125834] | -22.63%
CCC[C@@H]([C@@H](CC1CCCCC1)C(=O)N[C@@H](CCCCNS(C)(=O)=O)C(=O)Nc1nccs1)N(O)C=O [TCMDC-138143] | 41.43%
COc1cccc(C(=O)NC(c2ccc(Cl)cc2Cl)c2cc(Cl)c3cccnc3c2O)c1 (centres unmarked) [TCMDC-124342] | 31.32%
O=S(=O)(NCCN1CCCC1)c1ccc(-c2cccc(CNC3Cc4ccccc4C3)c2)cc1 [TCMDC-132215] | 70.89%
Cn1c(/C=C/C(=O)NC2CCC(CCN3CCc4ccc(C#N)cc4CC3)CC2)cc2ccccc21 (stereo not drawn) [TCMDC-139683] | -68.7%
O=C(Nc1cccc(-c2ccc(CN3CCCC3)cc2)c1)c1cccc(F)c1 [TCMDC-132647] | 5.119%
C=CCn1c(Sc2ccc(C#N)c([N+](=O)[O-])c2)nnc1-c1ccc(OC)cc1 [TCMDC-135605] | 28.83%
O=c1cc(NCCCNCc2scc(I)c2I)[nH]c2ccccc12 [TCMDC-140908] | -12.68%
